Source: PubChem BioAssay AID1159580 (chemical genetic matrix, 2015)
Where “and” joins values, the source holds several entries; their conditions need not be identical. Equal values may be shown once. Screen size: about 5,500 compounds; about 2,000 (36%) were called active. About 18% were inconclusive and are not listed. Cut-off read from the data, not from the text of the source: active = normalized growth mostly below about 0.91 (no sharp cut-off); inconclusive = no clear call, values can overlap the other calls; inactive = mostly above about 0.92. This is one part of the list.

Assay: chemical genetic growth profiling, strain panel (AID 1159580);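 note: tested at 20 µM; growth read once vehicle control cultures reached saturation at 30 °C; 1 = growth at the plate median or of vehicle wells; lower values mean less growth of the strain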
Details: S. cerevisiae deletion strains, growth OD

Measured: normalized growth

CC(=O)CC1CCCCN1 (configuration not stated)
inactive: locus YAL013W, strain DEP1, hits give low values 1.01 | locus YAL021C, strain ccr4, hits give low values 1.02 | locus YAL026C, strain drs2, hits give low values 1.01 | locus YAL030W, strain snc1, hits give low values 1.02 | locus YBL061C, strain skt5, hits give low values 1.02 | locus YBR009C, strain hhf1, hits give low values 1.02 | locus YBR021W, strain FUR4, hits give low values 0.985 | locus YBR023C, strain chs3, hits give low values 1.03 | locus YBR171W, strain sec66, hits give low values 1.02 | locus YBR229C, strain ROT2, hits give low values 1.02 | locus YBR231C, strain swc5, hits give low values 1.01 | locus YBR279W, strain paf1, hits give low values 1.03 | locus YCL011C, strain gbp2, hits give low values 1.02 | locus YCL016C, strain dcc1, hits give low values 1.03 | locus YCL029C, strain bik1, hits give low values 0.99 | locus YCL061C, strain MRC1, hits give low values 1.01 | locus YCL069W, strain vba3, hits give low values 1 | locus YCR088W, strain abp1, hits give low values 1.02 | locus YDL005C, strain med2, hits give low values 1.02 | locus YDL035C, strain GPR1, hits give low values 1.02 | locus YDL040C, strain nat1, hits give low values 1.02 | locus YDL074C, strain BRE1, hits give low values 1.03 | locus YDL101C, strain DUN1, hits give low values 1.02 | locus YDL134C, strain PPH21, hits give low values 1.01 | locus YDL185W, strain tfp1, hits give low values 1 | locus YDL192W, strain arf1, hits give low values 0.992 | locus YDR001C, strain nth1, hits give low values 1.01 | locus YDR069C, strain doa4, hits give low values 1.01 | locus YDR101C, strain arx1, hits give low values 0.982 | locus YDR137W, strain rgp1, hits give low values 1.04 | locus YDR150W, strain NUM1, hits give low values 1.02 | locus YDR159W, strain sac3, hits give low values 1.01 | locus YDR162C, strain NBP2, hits give low values 1.03 | locus YDR195W, strain ref2 0.982 | locus YDR297W, strain sur2, hits give low values 1.01 | locus YDR318W, strain mcm21, hits give low values 0.993 | locus YDR334W, strain swr1, hits give low values 1 | locus YDR335W, strain msn5, hits give low values 1.01 | locus YDR388W, hits give low values 0.992 | locus YDR392W, strain spt3, hits give low values 0.981 | locus YDR502C, strain sam2, hits give low values 1 | locus YEL003W, strain gim4, hits give low values 1.01 | locus YEL037C, strain rad23, hits give low values 1.02 | locus YEL061C, strain CIN8 (second series), hits give low values 1.02 | locus YEL061C, strain CIN8, hits give low values 1.02 | locus YER015W, strain faa2, hits give low values 1.02 | locus YER016W, strain bim1, hits give low values 1.02 | locus YER110C, hits give low values 0.988 | locus YER111C, strain swi4, hits give low values 1.02 | locus YER155C, strain BEM2 (second series), hits give low values 1.01 | locus YER155C, strain BEM2, hits give low values 1.01 | locus YER167W, strain BCK2, hits give low values 1.01 | locus YFR010W, strain ubp6, hits give low values 1.01 | locus YGL078C, strain dbp3, hits give low values 0.991 | locus YGL086W, strain mad1, hits give low values 0.991 | locus YGL167C, strain pmr1, hits give low values 1.02 | locus YGL173C, strain kem1, hits give low values 1.01 | locus YGL227W, strain vid30, hits give low values 1.02 | locus YGL240W, strain doc1, hits give low values 1.01 | locus YGL248W, strain PDE1, hits give low values 1.02 | locus YGL253W, strain hxk2, hits give low values 1.02 | locus YGR078C, strain PAC10, hits give low values 1.02 | locus YGR135W, strain pre9, hits give low values 1 | locus YGR229C, strain SMI1, hits give low values 1.03 | locus YGR252W, strain gcn5, hits give low values 0.915 | locus YHR013C, strain ard1, hits give low values 1.02 | locus YHR027C, strain rpn1, hits give low values 1.01 | locus YHR030C, strain SLT2, hits give low values 1.01 and 0.991 | locus YHR079C, strain IRE1 (second series), hits give low values 0.994 | locus YHR079C, strain IRE1, hits give low values 1 | locus YHR094C, strain hxt1, hits give low values 0.991 | locus YHR129C, strain ARP1, hits give low values 0.974 | locus YHR142W, strain chs7, hits give low values 1.02 | locus YHR200W, strain rpn10, hits give low values 0.982 | locus YIL066C, strain RNR3, hits give low values 1.02 | locus YIL073C, strain SPO22, hits give low values 1.01 | locus YIL125W, strain kgd1, hits give low values 0.99 | locus YIR030C, strain dcg1, hits give low values 0.993 | locus YJL092W, strain hpr5, hits give low values 1.01 | locus YJL095W, strain BCK1 (second series), hits give low values 1.02 | locus YJL095W, strain BCK1, hits give low values 1.01 and 0.998 | locus YJL115W, strain asf1, hits give low values 1.02 | locus YJL129C, strain trk1, hits give low values 1.04 | locus YJL134W, strain LCB3, hits give low values 1.01 | locus YJL154C, strain vps35, hits give low values 1.02 | locus YJL164C, strain tpk1, hits give low values 1.03 | locus YJL166W, strain qcr8, hits give low values 1.03 | locus YJL168C, strain set2, hits give low values 0.991 | locus YJL187C, strain SWE1 (second series), hits give low values 1.02 | locus YJL187C, strain SWE1, hits give low values 1.01 | locus YJR043C, strain POL32, hits give low values 0.992 | locus YJR066W, strain TOR1, hits give low values 0.975
